Inconclusive results are not listed. The source made the active and inactive calls. Unless noted, calls follow the shape of the dose curve; as a rule, active = well fitted curve in the direction sought with a large enough effect; inconclusive = small, poorly fitted or top-dose-only effect, or another doubt; inactive = no such curve, though single readings can be large; an effect the other way counts as inactive or inconclusive.
Tests used:
[1] = target: Rap guanine nucleotide exchange factor 3 (Homo sapiens) (UniProt O95398); assay: Confirmatory qHTS for antagonist of cAMP-regulated guanine nucleotide exchange factor 3 (EPAC1) (AID 1645880); details: EPAC1 Rap1B-BODIPY-GDP exchange, fluorescence; activity, negative = inhibition: at 115 µM (top of the series);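 also: plate controls were DMSO only for no effect and full effect of the ATA control for full effect; nearly all actives have a fitted effect of over 55% in size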
Sequence of Rap guanine nucleotide exchange factor 3 (Homo sapiens) (O95398 whole entry, looked up): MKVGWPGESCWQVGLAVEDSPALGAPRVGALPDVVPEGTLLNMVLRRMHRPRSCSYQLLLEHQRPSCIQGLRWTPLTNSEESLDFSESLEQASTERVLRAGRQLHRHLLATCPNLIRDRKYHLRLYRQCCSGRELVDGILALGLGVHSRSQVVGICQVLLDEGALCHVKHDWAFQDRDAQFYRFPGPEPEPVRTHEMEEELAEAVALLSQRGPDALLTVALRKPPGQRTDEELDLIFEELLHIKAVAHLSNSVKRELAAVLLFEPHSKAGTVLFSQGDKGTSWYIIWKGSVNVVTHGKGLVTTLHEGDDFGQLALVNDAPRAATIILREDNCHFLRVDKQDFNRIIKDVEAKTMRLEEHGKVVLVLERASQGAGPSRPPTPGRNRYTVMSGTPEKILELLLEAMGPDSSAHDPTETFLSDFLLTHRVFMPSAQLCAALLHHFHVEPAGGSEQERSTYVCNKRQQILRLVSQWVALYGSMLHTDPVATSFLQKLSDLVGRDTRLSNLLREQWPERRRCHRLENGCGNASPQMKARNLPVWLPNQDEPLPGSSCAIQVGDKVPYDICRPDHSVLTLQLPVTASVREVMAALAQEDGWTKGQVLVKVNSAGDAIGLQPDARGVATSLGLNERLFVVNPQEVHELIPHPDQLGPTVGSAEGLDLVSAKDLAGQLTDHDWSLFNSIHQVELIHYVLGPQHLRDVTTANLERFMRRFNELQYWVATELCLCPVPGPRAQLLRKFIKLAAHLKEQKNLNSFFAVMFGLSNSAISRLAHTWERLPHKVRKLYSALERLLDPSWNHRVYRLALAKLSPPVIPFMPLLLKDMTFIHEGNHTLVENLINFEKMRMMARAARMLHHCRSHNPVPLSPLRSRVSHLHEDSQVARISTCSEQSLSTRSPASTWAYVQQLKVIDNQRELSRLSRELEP
Summary of the method: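 Released BODIPY-GDP fluoresces less than Rap1-bound BODIPY-GDP; the signal is followed at 480/540 nm at 5-min intervals over 30 min, after 5 min at room temperature. Reactions contain 100 nM EPAC1, 250 nM RAP1B-BODIPY-GDP and 50 uM GDP; results are normalized to ATA and DMSO.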

[2] = target: Rap guanine nucleotide exchange factor 3 (Homo sapiens) (UniProt O95398); assay: Confirmatory qHTS for agonist of cAMP-regulated guanine nucleotide exchange factor 3 (EPAC1) (AID 1645881);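 also: EPAC1 catalysed release of BODIPY-GDP from Rap1B seen as fluorescence loss; 100% = effect of cAMP agonist control; nearly all actives have a fitted effect of over 75% in size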
[3] = target: Rap guanine nucleotide exchange factor 4 (Homo sapiens) (UniProt Q8WZA2); assay: Confirmatory qHTS for agonist of cAMP-regulated guanine nucleotide exchange factor 4 (EPAC2) (AID 1645884);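 also: nucleotide exchange releases bodipy-GDP from Rap1 and this lowers its fluorescence; % is scaled to controls: 0 for no effect and ±100 for the full control effect; nearly all actives have a fitted effect of over 65% in size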
Sequence of Rap guanine nucleotide exchange factor 4 (Homo sapiens) (Q8WZA2 whole entry, looked up): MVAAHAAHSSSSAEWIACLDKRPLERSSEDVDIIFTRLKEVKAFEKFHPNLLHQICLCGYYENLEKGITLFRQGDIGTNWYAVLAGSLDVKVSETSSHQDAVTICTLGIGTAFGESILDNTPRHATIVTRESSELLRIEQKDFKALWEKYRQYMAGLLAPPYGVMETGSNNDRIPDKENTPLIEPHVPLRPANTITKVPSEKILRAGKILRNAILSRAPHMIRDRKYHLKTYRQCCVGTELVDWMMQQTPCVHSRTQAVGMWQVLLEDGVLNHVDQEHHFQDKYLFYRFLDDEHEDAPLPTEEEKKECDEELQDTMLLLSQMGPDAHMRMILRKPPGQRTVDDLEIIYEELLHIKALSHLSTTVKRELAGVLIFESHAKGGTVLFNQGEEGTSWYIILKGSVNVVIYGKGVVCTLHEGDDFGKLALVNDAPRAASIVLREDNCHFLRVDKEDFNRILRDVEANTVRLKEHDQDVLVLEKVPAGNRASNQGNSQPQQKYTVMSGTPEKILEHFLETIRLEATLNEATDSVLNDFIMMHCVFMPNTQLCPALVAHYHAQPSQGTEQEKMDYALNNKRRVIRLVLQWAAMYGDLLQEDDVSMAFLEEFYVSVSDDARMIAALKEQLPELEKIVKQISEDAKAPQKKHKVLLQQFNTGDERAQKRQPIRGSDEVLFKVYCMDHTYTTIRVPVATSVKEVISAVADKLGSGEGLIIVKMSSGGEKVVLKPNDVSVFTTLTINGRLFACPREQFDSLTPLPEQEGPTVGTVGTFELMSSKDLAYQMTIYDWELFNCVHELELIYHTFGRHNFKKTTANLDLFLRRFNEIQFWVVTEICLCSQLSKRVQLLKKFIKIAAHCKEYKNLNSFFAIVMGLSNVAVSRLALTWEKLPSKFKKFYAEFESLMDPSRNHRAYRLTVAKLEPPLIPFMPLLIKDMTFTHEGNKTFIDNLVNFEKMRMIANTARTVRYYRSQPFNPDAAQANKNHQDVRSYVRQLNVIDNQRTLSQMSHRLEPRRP

[4] = target: Rap guanine nucleotide exchange factor 4 (Homo sapiens) (UniProt Q8WZA2); assay: Confirmatory qHTS for antagonist of cAMP-regulated guanine nucleotide exchange factor 4 (EPAC2) (AID 1645885); also: nearly all actives have a fitted effect of over 25% in size; as to activity change, negative = inhibition: % is scaled to controls: 0 for no effect and ±100 for the full control effect
[5] = target: Rap guanine nucleotide exchange factor 3 (Homo sapiens) (UniProt O95398); assay: Counterscreen qHTS for antagonist of cAMP-regulated guanine nucleotide exchange factor 3 (EPAC1) (AID 1645888); also: % of control where 0% means no effect
Summary of the method: (§1)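 Rap1B–BODIPY-GDP (250 nM) with 50 uM GDP; compounds pin-transferred to 9.74 nM–152 uM final (activator) or from 7.32 nM upwards (inhibitor). Fluorescence Ex/Em 480/540 nm read at 5 and 30 min, then after adding cAMP or buffer, at room temperature.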

[6] = target: Rap guanine nucleotide exchange factor 3 (Homo sapiens) (UniProt O95398); assay: Counterscreen qHTS for agonist of cAMP-regulated guanine nucleotide exchange factor 3 (EPAC1) (AID 1645889); also: % of control where 0% means no effect; nearly all actives have a fitted effect of over 40% in size
Summary of the method: as §1

[7] = AP1 Signaling Pathway (AID 357; active = well fitted curve in either direction with a large enough effect, not every such curve was filed as active;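 also: ME-180 reporter cells stimulated with EGF at its EC50 level; % is scaled to controls: 0 for no effect and ±100 for the full control effect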); details: ME-180 AP-1-bla reporter, EGF-induced, beta-lactamase ratio, 5 h; at 7.69 µM (top of the series) unless noted
Summary of the method: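 AP-1-bla ME-180 cells, Opti-MEM + 0.5% dialyzed FBS, plated overnight 37 °C. Cpd titration + EC50 EGF, 5 h 37 °C. CCF4 2.5 h RT; ex 405, em 460/530 ratio → %activity, AC50.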

[8] = NFAT Signaling Pathway (AID 444; active = well fitted curve in either direction with a large enough effect, not every such curve was filed as active;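 also: carbachol stimulus at about its EC50 of 1 µM final; % is scaled to controls: 0 for no effect and ±100 for the full control effect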); details: Jurkat NFAT-bla M1, carbachol, beta-lactamase ratio, 5 h; at 7.69 µM (top of the series) unless noted
Summary of the method: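 Jurkat cells with NFAT-driven β-lactamase reporter and co-expressed M1 receptor, stimulated with carbachol (final 1 uM, ~EC50), compound titration, 5 h at 37 °C. CCF4 loaded 1 h at RT; 460/530 nm ratio gave %activity and AC50.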

[9] = Stat Signaling Pathway (AID 446; active = well fitted curve in either direction with a large enough effect, not every such curve was filed as active;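 also: ME-180 cervical cancer cells given 40 pM IL-6 alongside compound; SIE-controlled beta-lactamase reporter measured as 460/530 nm FRET emission ratio; % is scaled to controls: 0 for no effect and ±100 for the full control effect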)
Summary of the method: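 Overnight-plated ME-180 cells bearing a STAT Inducible Element beta-lactamase reporter; 5 h co-exposure to compound and 40 pM IL-6; values normalized to 300 pM IL-6 and 125 nM JAK inhibitor controls.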

[10] = target: Glucocorticoid receptor (Homo sapiens) (UniProt P04150); assay: GR-GFP Redistribution (AID 450;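 active = compounds whose dose series gives a full or clear partial fitted curve of increased nuclear translocation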; also: potency is read from the fitted curve at half-maximal effect); details: U2OS GR-GFP nuclear translocation, laser cytometry, 2 h
Sequence of Glucocorticoid receptor (Homo sapiens) (P04150 whole entry, looked up): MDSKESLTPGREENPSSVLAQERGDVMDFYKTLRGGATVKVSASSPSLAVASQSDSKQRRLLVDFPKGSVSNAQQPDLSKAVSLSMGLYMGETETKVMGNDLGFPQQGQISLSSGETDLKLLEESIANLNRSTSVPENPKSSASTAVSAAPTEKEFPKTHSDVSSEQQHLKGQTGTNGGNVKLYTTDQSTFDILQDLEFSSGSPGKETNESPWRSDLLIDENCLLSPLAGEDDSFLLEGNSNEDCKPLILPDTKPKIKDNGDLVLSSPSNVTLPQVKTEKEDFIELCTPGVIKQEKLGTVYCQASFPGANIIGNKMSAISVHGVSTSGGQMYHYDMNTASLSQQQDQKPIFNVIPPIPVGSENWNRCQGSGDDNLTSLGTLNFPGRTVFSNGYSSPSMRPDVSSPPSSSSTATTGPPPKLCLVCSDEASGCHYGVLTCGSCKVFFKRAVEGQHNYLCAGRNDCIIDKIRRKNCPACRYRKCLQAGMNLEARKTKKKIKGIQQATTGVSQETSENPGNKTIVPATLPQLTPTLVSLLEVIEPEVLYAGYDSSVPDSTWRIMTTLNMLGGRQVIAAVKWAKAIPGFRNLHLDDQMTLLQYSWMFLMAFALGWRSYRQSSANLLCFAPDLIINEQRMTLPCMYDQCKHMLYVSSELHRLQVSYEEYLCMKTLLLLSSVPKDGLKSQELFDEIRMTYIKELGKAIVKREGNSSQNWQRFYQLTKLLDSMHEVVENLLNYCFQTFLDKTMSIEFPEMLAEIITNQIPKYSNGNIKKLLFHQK

[11] = qHTS Assay for Identification of Small Molecule Agonists for Hypoxia Response Element Signaling Pathway (AID 914; active = well fitted activation curve with a large enough effect in the signal ratio, with a control signal flat, not every such curve was filed as active; the % refers to the signal ratio; also: % of control where 0% means no effect); details: ME-180 (cervical carcinoma) HRE-bla reporter, beta-lactamase ratio, CoCl2, 17 h; activation: active compounds read high
Summary of the method: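 AC50 values come from titration-series %Activity, taken as the 460/530nm ratio of CCF4 fluorescence (excitation 405nm). CellSensor HRE-bla ME-180 cells were treated 17 hours at 37 C with compound plus an EC50 level of CoCl2.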

CCN(c1ccccc1)S(=O)(=O)c1ccc(C(=O)Nc2ccncc2)cc1
inactive: Potency [1] | Potency [2] | activation [3] -2.02% [at 17.1 µM, percent relative to cAMP agonist control] | Potency [4] | activity change, negative = inhibition [5] -7.46% [at 30.8 µM] | activation [6] 15% [at 30.8 µM]

CCOC(=O)C1=C(CC)OC(N)=C(C#N)C1c1ccc(OC)c(OC)c1OC (centres undefined)
inactive: Potency [1] | Potency [2] | activation [3] -0.762% [at 17.1 µM, percent relative to cAMP agonist control] | Potency [4] | activity change, negative = inhibition [5] -16.4% [at 30.8 µM] | activation [6] 8.26% [at 30.8 µM]

COC(=O)c1cc(Br)c(=O)n(CCc2ccc(F)cc2)c1
inactive: activity change, negative = inhibition [7] 4.29% [at 17.2 µM] | activity change, negative = inhibition [8] -12.1% [at 17.2 µM] | outcome [9] | Potency [10] > 20.6 µM | Potency [1] | Potency [2] | Potency [3] | Potency [4] | Potency [5] | Potency [6]

CC(NC(=O)Nc1ccc(O)cc1)(C(F)(F)F)C(F)(F)F
inactive: activity change, negative = inhibition [7] 5.47% [at 17.2 µM] | activity change, negative = inhibition [8] 11.8% [at 17.2 µM] | outcome [9] | Potency [10] > 20.6 µM | activation [11] 8.6% | Potency [1] | Potency [2] | activation [3] -12.7% [at 17.1 µM, percent relative to cAMP agonist control] | Potency [4] | activity change, negative = inhibition [5] -9.73% [at 30.8 µM] | activation [6] 3.78% [at 30.8 µM]

N#C/C(=C(/O)C(Cl)(Cl)Cl)c1nc2ccccc2[nH]1
inactive: Potency [1] | Potency [2] | Potency [3] | Potency [4] | Potency [5] | Potency [6]

Source: PubChem BioAssay (NCATS)
